Data from the supplement of paper PMC10646978.
± gives the standard deviation.

Assays:
Details in all cases: modulator concentration 10 µM
[1] = system: RAW-Dual (murine macrophage reporter line); test: NF-kB reporter (SEAP) activity fold change vs agonist alone; higher = enhanced NF-kB activity
In short: (§1)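 Compound reached 10 μM final in each well by pin transfer, onto RAW-Dual murine macrophage reporter cells seeded at 50 000 per well in 384-well plates. After 1 hour at 37 °C, the cells were stimulated overnight with a PRR agonist. SEAP in the supernatant was read with QUANTI-Blue at 620 nm absorbance for NF-κB, and Lucia luciferase was read with QUANTI-Luc luminescence for IRF. Each signal was turned into fold change against the mean agonist-only control on the same plate, and two replicate plates were averaged with propagated errors.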

[2] = system: RAW-Dual (murine macrophage reporter line); test: IRF reporter (Lucia luciferase) activity fold change vs agonist alone; higher = enhanced IRF activity
In short: as §1

[3] = system: RAW-Dual (murine macrophage reporter line); test: viability score (confluency relative to resting cells, overnight) (fraction); higher = more viable, active = viable (0.7 or more)
In short: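 Confluency was the readout: RAW-Dual macrophages were imaged with IncuCyte after an overnight exposure to compound at 10 μM final. IncuCyte software produced two masks over all imaged wells. The viability score expresses confluency against resting cells, and both masks had to exceed 70% of resting cells for a compound to meet the cutoff.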

[4] = agonist: CpG ODN 1826 0.5 ug/mL

| Structure (SMILES) | NF-kB reporter [1, 4] | NF-kB reporter ([1]; agonist: LPS 0.1 ug/mL) | NF-kB reporter ([1]; agonist: MPLA […]) | IRF reporter ([2]; agonist: 3'3'-cGAMP 10 ug/mL) | IRF reporter ([2]; agonist: LPS 0.1 ug/mL) | IRF reporter ([2]; agonist: MPLA […]) | viability score [3] |
| --- | --- | --- | --- | --- | --- | --- | --- |
| O=C(Cc1ccc(F)cc1)NCC1CCCN1c1ccccc1 (configuration not stated) | 1.21 ± 0.11 | 1.1 ± 0.083 | 1.09 ± 0.029 | 0.677 ± 0.043 | 1.12 ± 0.077 | 0.893 ± 0.13 | 0.992 (active) |
| Cl.Cl.OCCN1CCN(CCCN2c3ccccc3Sc3ccc(C(F)(F)F)cc32)CC1 | 0.972 ± 0.047 | 0.893 ± 0.073 | 0.91 ± 0.05 | 0.895 ± 0.042 | 1.03 ± 0.15 | 0.947 ± 0.3 | 0.677 (inactive) |
| Cc1c(-c2ccccc2)nc2ccccc2c1C(=O)N1CCCC1 | 1.09 ± 0.095 | 1.13 ± 0.087 | 1.1 ± 0.069 | 1.01 ± 0.035 | 1.62 ± 0.18 | 1.24 ± 0.13 | 1.01 (active) |
| CC(=O)N(C=Cc1cc[n+](CCCS(=O)(=O)[O-])c2ccccc12)c1ccccc1 | 0.982 ± 0.1 | 1.05 ± 0.063 | 0.908 ± 0.094 | 1.01 ± 0.052 | 1.57 ± 0.16 | 1.25 ± 0.25 | 1.01 (active) |
| CCOc1cc2ncc(C#N)c(Nc3ccc(F)c(Cl)c3)c2cc1NC(=O)/C=C/CN(C)C | 0.714 ± 0.27 | 0.512 ± 0.048 | 0.445 ± 0.097 | 0.158 ± 0.019 | 0.374 ± 0.04 | 0.22 ± 0.019 | 0.968 (active) |
| CC1CCc2cc(F)cc3c(=O)c(C(=O)O)cn1c23 (configuration not stated) | 0.961 ± 0.13 | 1.01 ± 0.074 | 1.01 ± 0.066 | 0.955 ± 0.066 | 0.872 ± 0.031 | 0.86 ± 0.16 | 0.999 (active) |
| Nc1ccn(C2OC(CO)C(O)C2O)c(=O)n1 (configuration not stated) | 1 ± 0.082 | 0.875 ± 0.092 | 1.49 ± 0.44 | 0.96 ± 0.052 | 1.25 ± 0.2 | 1.26 ± 0.27 | 1.03 (active) |
| O=C(OC(=Cc1nccn1Cc1ccc(Cl)cc1)c1ccccc1)c1ccccc1 | 0.323 ± 0.021 | 0.481 ± 0.05 | 0.394 ± 0.026 | 0.37 ± 0.015 | 1.36 ± 0.12 | 1.51 ± 0.13 | 0.973 (active) |
| C=C(Br)Cn1c(COc2ccccc2)nc2ccccc21 | 0.562 ± 0.098 | 1.06 ± 0.12 | 1.05 ± 0.084 | 1.12 ± 0.036 | 1.19 ± 0.28 | 1.19 ± 0.15 | 0.991 (active) |
| COc1ccc(C=Nn2cc(-c3ccc(Cl)cc3)nc2N=Cc2cc(Br)cc(Br)c2O)cc1 | 0.863 ± 0.068 | 0.919 ± 0.067 | 0.874 ± 0.094 | 0.883 ± 0.037 | 1.08 ± 0.14 | 1.07 ± 0.23 | 1.02 (active) |
| CCN(CC)CCOC(=O)C(Cc1cccc2ccccc12)CC1CCCO1.O=C(O)C(=O)O (configuration not stated) | 0.672 ± 0.21 | 1.05 ± 0.061 | 0.998 ± 0.11 | 0.491 ± 0.026 | 1.12 ± 0.2 | 1.27 ± 0.13 | 0.977 (active) |
| O=C(COc1ccc2ccccc2c1)Nc1cnoc1 | 1.12 ± 0.35 | 1.14 ± 0.081 | 1.12 ± 0.088 | 0.92 ± 0.053 | 1.05 ± 0.17 | 0.942 ± 0.1 | 1 (active) |
| CNC1CCCN(c2c(F)cc3c(=O)c(C(=O)O)cn(C4CC4)c3c2OC)C1 (configuration not stated) | 0.783 ± 0.095 | 0.821 ± 0.04 | 1.12 ± 0.16 | 1.02 ± 0.048 | 1.35 ± 0.094 | 1.43 ± 0.14 | 0.999 (active) |
| Cc1cc(C)n(CCCN2C(=O)c3cccc4cccc(c34)C2=O)n1 | 0.926 ± 0.084 | 1.04 ± 0.083 | 0.955 ± 0.11 | 0.993 ± 0.054 | 1.09 ± 0.075 | 1.14 ± 0.088 | 1.01 (active) |
| CN1CCC(=C2c3ccccc3CCc3sccc32)CC1.O=C(O)CC(O)C(=O)O | 0.574 ± 0.054 | 0.705 ± 0.035 | 0.868 ± 0.094 | 0.692 ± 0.036 | 1.09 ± 0.073 | 1 ± 0.12 | 0.385 (inactive) |
| CN1CCN(C2=Nc3ccccc3Oc3ccc(Cl)cc32)CC1.O=C(O)CCC(=O)O | 0.411 ± 0.052 | 0.796 ± 0.081 | 1.07 ± 0.1 | 0.548 ± 0.12 | 0.722 ± 0.13 | 0.672 ± 0.15 | 0.92 (active) |
| CS(=O)(=O)N1C2CCC1CC(NC(=O)NC1CCCC1)C2 (configuration not stated) | 1.01 ± 0.11 | 1.03 ± 0.12 | 0.88 ± 0.059 | 0.98 ± 0.093 | 1.21 ± 0.14 | 1.2 ± 0.26 | 1.01 (active) |
| COc1ccc(-c2cc(=O)oc3cc(OCc4cc5c(cc4Cl)OCO5)ccc23)cc1 | 0.738 ± 0.058 | 0.829 ± 0.13 | 1.08 ± 0.11 | 0.983 ± 0.053 | 1.17 ± 0.068 | 1.16 ± 0.15 | 1.01 (active) |
| O=C(CCC1CCCCC1)Nc1ccc(Br)cc1 | 1.02 ± 0.068 | 0.98 ± 0.074 | 1.07 ± 0.029 | 0.591 ± 0.029 | 0.922 ± 0.048 | 0.976 ± 0.096 | 0.986 (active) |
| CCOC(=O)c1sc(NC(=O)CSc2nc3ccccc3o2)c(C(=O)OCC)c1C | 1.01 ± 0.057 | 1.11 ± 0.09 | 1.06 ± 0.071 | 1.04 ± 0.039 | 1.3 ± 0.096 | 0.995 ± 0.12 | 0.981 (active) |
| COC(=O)C1=C(C)NC(C)=C(C(=O)O[C@@H]2CCCN(Cc3ccccc3)C2)[C@@H]1c1cccc([N+](=O)[O-])c1 [Prestw-1766] | 0.317 ± 0.025 | 0.731 ± 0.069 | 0.717 ± 0.071 | 0.412 ± 0.043 | 1.1 ± 0.14 | 0.886 ± 0.21 | 1.07 (active) |
| CC(C)(C)C1CCc2c(sc(NC(=O)c3ccc(F)cc3)c2C(N)=O)C1 (configuration not stated) | 0.981 ± 0.16 | 0.999 ± 0.12 | 1 ± 0.13 | 0.914 ± 0.041 | 1.24 ± 0.3 | 1.24 ± 0.21 | 0.56 (inactive) |
| C/C(O)=C(\C#N)C(=O)Nc1ccc(C(F)(F)F)cc1 | 0.861 ± 0.037 | 1.04 ± 0.084 | 1.01 ± 0.074 | 0.855 ± 0.044 | 1.24 ± 0.26 | 1.4 ± 0.58 | 1 (active) |
| CCn1ccc(C(=O)N2CCN(c3cc(C(F)(F)F)nc(C)n3)CC2)n1 | 1.27 ± 0.098 | 1.07 ± 0.092 | 1.01 ± 0.05 | 0.637 ± 0.028 | 0.744 ± 0.035 | 0.839 ± 0.11 | 1 (active) |
| CC(C)C1=CC2=CCC3C(C)(C(=O)O)CCCC3(C)C2CC1 (configuration not stated) | 0.962 ± 0.076 | 0.863 ± 0.065 | 0.891 ± 0.085 | 0.93 ± 0.03 | 1.22 ± 0.2 | 1.35 ± 0.33 | 1.05 (active) |
| O=C(Nc1ccc(-c2cn3ccsc3n2)cc1)C1CCCC1 | 1.14 ± 0.09 | 1.1 ± 0.15 | 1.37 ± 0.13 | 0.69 ± 0.027 | 1.23 ± 0.18 | 1.38 ± 0.23 | 0.962 (active) |
